PubChem BioAssay AID1159580 (chemical genetic matrix, 2015)
Where “and” joins values, the source holds several entries; their conditions need not be identical. Equal entries are not always repeated. The whole screen tested about 5,500 compounds, of which about 2,000 (36%) were called active. Another 18% or so got no clear call; they are omitted. Cut-off read from the data, not from the text of the source: active = normalized growth mostly below about 0.91 (no sharp cut-off); inconclusive = no clear call, values can overlap the other calls; inactive = mostly above about 0.92. Some of the results follow.

Experiment: chemical genetic growth profiling, strain panel (AID 1159580);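 note: tested at 20 µM; growth read once vehicle control cultures reached saturation at 30 °C; 1 = growth at the plate median or of vehicle wells; lower values mean less growth of the strain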
Details: S. cerevisiae deletion strains, growth OD

Measured: normalized growth

NC1(C(=O)O)CCCC1
inactive: locus YAL013W, strain DEP1, stronger effect = lower value 1 | locus YAL021C, strain ccr4, stronger effect = lower value 1.01 | locus YAL026C, strain drs2, stronger effect = lower value 1.02 | locus YAL030W, strain snc1, stronger effect = lower value 1.02 | locus YBL061C, strain skt5, stronger effect = lower value 1.01 | locus YBR009C, strain hhf1, stronger effect = lower value 1 | locus YBR021W, strain FUR4, stronger effect = lower value 0.989 | locus YBR023C, strain chs3, stronger effect = lower value 1.02 | locus YBR171W, strain sec66, stronger effect = lower value 1.03 | locus YBR229C, strain ROT2, stronger effect = lower value 1.01 | locus YBR231C, strain swc5, stronger effect = lower value 1.02 | locus YBR279W, strain paf1, stronger effect = lower value 1.01 | locus YCL011C, strain gbp2, stronger effect = lower value 1.02 | locus YCL016C, strain dcc1, stronger effect = lower value 1.01 | locus YCL029C, strain bik1, stronger effect = lower value 1.02 | locus YCL061C, strain MRC1, stronger effect = lower value 1.02 | locus YCL069W, strain vba3, stronger effect = lower value 1.02 | locus YCR088W, strain abp1, stronger effect = lower value 1.02 | locus YDL005C, strain med2, stronger effect = lower value 1.01 | locus YDL035C, strain GPR1, stronger effect = lower value 1.01 | locus YDL040C, strain nat1, stronger effect = lower value 1.01 | locus YDL074C, strain BRE1, stronger effect = lower value 1.02 | locus YDL101C, strain DUN1, stronger effect = lower value 1 | locus YDL134C, strain PPH21, stronger effect = lower value 0.998 | locus YDL185W, strain tfp1, stronger effect = lower value 0.989 | locus YDL192W, strain arf1, stronger effect = lower value 0.998 | locus YDR001C, strain nth1, stronger effect = lower value 1.02 | locus YDR069C, strain doa4, stronger effect = lower value 1.03 | locus YDR101C, strain arx1, stronger effect = lower value 1.01 | locus YDR137W, strain rgp1, stronger effect = lower value 1 | locus YDR150W, strain NUM1, stronger effect = lower value 1.01 | locus YDR159W, strain sac3, stronger effect = lower value 0.995 | locus YDR162C, strain NBP2, stronger effect = lower value 1.01 | locus YDR195W, strain ref2 1.03 | locus YDR297W, strain sur2, stronger effect = lower value 1.01 | locus YDR318W, strain mcm21, stronger effect = lower value 0.996 | locus YDR334W, strain swr1, stronger effect = lower value 1.01 | locus YDR335W, strain msn5, stronger effect = lower value 1.01 | locus YDR388W, stronger effect = lower value 0.998 | locus YDR392W, strain spt3, stronger effect = lower value 1.01 | locus YDR502C, strain sam2, stronger effect = lower value 0.99 | locus YEL003W, strain gim4, stronger effect = lower value 1.02 | locus YEL037C, strain rad23, stronger effect = lower value 1.02 | locus YEL061C, strain CIN8 (second series), stronger effect = lower value 1.02 | locus YEL061C, strain CIN8, stronger effect = lower value 1.01 | locus YER015W, strain faa2, stronger effect = lower value 1.02 | locus YER016W, strain bim1, stronger effect = lower value 1.01 | locus YER110C, stronger effect = lower value 1 | locus YER111C, strain swi4, stronger effect = lower value 1.03 | locus YER155C, strain BEM2 (second series), stronger effect = lower value 1.07 | locus YER155C, strain BEM2, stronger effect = lower value 0.997 | locus YER167W, strain BCK2, stronger effect = lower value 1.01 | locus YFR010W, strain ubp6, stronger effect = lower value 1.02 | locus YGL078C, strain dbp3, stronger effect = lower value 0.989 | locus YGL086W, strain mad1, stronger effect = lower value 0.994 | locus YGL167C, strain pmr1, stronger effect = lower value 1.01 | locus YGL173C, strain kem1, stronger effect = lower value 1.02 | locus YGL227W, strain vid30, stronger effect = lower value 1.02 | locus YGL240W, strain doc1, stronger effect = lower value 1.04 | locus YGL248W, strain PDE1, stronger effect = lower value 1.01 | locus YGL253W, strain hxk2, stronger effect = lower value 1.02 | locus YGR135W, strain pre9, stronger effect = lower value 0.998 | locus YGR252W, strain gcn5, stronger effect = lower value 0.935 | locus YHR013C, strain ard1, stronger effect = lower value 1.07 | locus YHR027C, strain rpn1, stronger effect = lower value 1.01 | locus YHR030C, strain SLT2, stronger effect = lower value 1.01 | locus YHR079C, strain IRE1 (second series), stronger effect = lower value 0.996 | locus YHR079C, strain IRE1, stronger effect = lower value 1.04 | locus YHR094C, strain hxt1, stronger effect = lower value 0.998 | locus YHR129C, strain ARP1, stronger effect = lower value 1.01 | locus YHR142W, strain chs7, stronger effect = lower value 1.03 | locus YHR200W, strain rpn10, stronger effect = lower value 0.997 | locus YIL066C, strain RNR3, stronger effect = lower value 1.02 | locus YIL073C, strain SPO22, stronger effect = lower value 1.02 | locus YIL125W, strain kgd1, stronger effect = lower value 1 | locus YIR030C, strain dcg1, stronger effect = lower value 1.01 | locus YJL092W, strain hpr5, stronger effect = lower value 1.03 | locus YJL095W, strain BCK1 (second series), stronger effect = lower value 1.01 | locus YJL095W, strain BCK1, stronger effect = lower value 1.01 and 1.02 | locus YJL115W, strain asf1, stronger effect = lower value 1.03 | locus YJL129C, strain trk1, stronger effect = lower value 1.06 | locus YJL134W, strain LCB3, stronger effect = lower value 1.01 | locus YJL154C, strain vps35, stronger effect = lower value 1.02 | locus YJL164C, strain tpk1, stronger effect = lower value 1.02 | locus YJL166W, strain qcr8, stronger effect = lower value 1.02 | locus YJL168C, strain set2, stronger effect = lower value 0.994 | locus YJL187C, strain SWE1 (second series), stronger effect = lower value 1.01 | locus YJR043C, strain POL32, stronger effect = lower value 1 | locus YJR066W, strain TOR1, stronger effect = lower value 0.975
